Test results reported in PubChem BioAssay (NCI).
About 83,000 compounds went through this panel and 20% of them were active in at least one assay; those are over-represented in the sample as a whole.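 Plates (96-well) were seeded with cells, treated with compound at one concentration, and incubated for 48 hours before percent growth was determined.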 A number with no mark means an inactive call. The source made the active and inactive calls. The calls were made as follows: active = growth percent below 10; inactive = the rest.

Assays:
Experiment in all cases: NCI-60 one-dose screen, 48 h (100 = growth as untreated, 0 = no growth, -100 = all killed)
Conditions in all cases: 10 µM unless noted
DU-145 prostate = tested on: DU-145 prostate
K-562 leukemia = tested on: K-562 leukemia
MALME-3M melanoma = tested on: MALME-3M melanoma
MDA-MB-231 breast = tested on: MDA-MB-231 breast
RXF 393 renal = tested on: RXF 393 renal
SF-268 CNS = tested on: SF-268 CNS
SF-295 CNS = tested on: SF-295 CNS
SF-539 CNS = tested on: SF-539 CNS
UACC-257 melanoma = tested on: UACC-257 melanoma
M14 melanoma = tested on: M14 melanoma
HCT-15 colon = tested on: HCT-15 colon
HT29 colon = tested on: HT29 colon
SNB-19 CNS = tested on: SNB-19 CNS
U251 CNS = tested on: U251 CNS
PC-3 prostate = tested on: PC-3 prostate
SK-MEL-5 melanoma = tested on: SK-MEL-5 melanoma
UACC-62 melanoma = tested on: UACC-62 melanoma
LOX IMVI melanoma = tested on: LOX IMVI melanoma
SK-MEL-28 melanoma = tested on: SK-MEL-28 melanoma
SNB-75 CNS = tested on: SNB-75 CNS

| SMILES | growth (DU-145 prostate) | growth (K-562 leukemia) | growth (MALME-3M melanoma) | growth (MDA-MB-231 breast) [%] | growth (RXF 393 renal) | growth (SF-268 CNS) | growth (SF-295 CNS) | growth (SF-539 CNS) | growth (UACC-257 melanoma) [%] | growth (M14 melanoma) | growth (HCT-15 colon) | growth (HT29 colon) | growth (SNB-19 CNS) | growth (U251 CNS) | growth (PC-3 prostate) [%] | growth (SK-MEL-5 melanoma) | growth (UACC-62 melanoma) | growth (LOX IMVI melanoma) | growth (SK-MEL-28 melanoma) | growth (SNB-75 CNS) [%] |
| --- | --- | --- | --- | --- | --- | --- | --- | --- | --- | --- | --- | --- | --- | --- | --- | --- | --- | --- | --- | --- |
| COc1cc(/C=N/Nc2ncc(-c3cc4cc5c(cc4o3)OCO5)s2)cc(OC)c1OC | 48% | 30.1% | 93.8% | 46.5 | 66.3% | 74.9% | 67.1% | 81.7% | 42.2 | 26.3% | 35.7% | 56.2% | 76.1% | 68.1% | 21.5 | 4.87% (active) | 33.7% | 36.1% | 60.7% | – |
| Cc1ccc(-c2cc3c(cc2O)C2CCCCC2(N2CCOCC2)O3)cc1 (stereo not drawn) | 106% | 89.1% | 101% | 114 | 90.6% | 97.2% | 103% | 105% | 102 | – | 101% | 105% | 98.7% | 98.6% | 75.3 | 99.1% | 71.2% | 87.1% | 111% | 75.4 |
| CC(C)CCC[C@@H](C)[C@H]1CC[C@H]2[C@@H](Nc3ccc(O)cc3)CCC[C@]12C | 96.5% | 105% | 133% | 109 | 70.6% | 80.2% | 98.5% | 17.5% | 42.2 | 102% | 70.8% | 89.5% | – | 91.8% | 33.5 | 97.9% | 76.5% | 34.7% | 97.9% | – |
| O=c1c2cc(F)ccc2sc2c(NCCCN3CCCC3)nc3ccccc3c12 | 60.1% | -29.7% (active) | 26.5% | 21.1 | 22.7% | 47.6% | 55.1% | 65.3% | 54.2 | -64.2% (active) | 7.59% (active) | 5.1% (active) | 53.6% | 33.2% | 43.8 | 58.8% | -75.9% (active) | -87.1% (active) | -52.8% (active) | – |
| Cc1occc1-c1n[nH]c(=S)n1N1C(=O)CSC1=S | 108% | 103% | 98% | 101 | 112% | 97% | 101% | 98.5% | 109 | 102% | 101% | 105% | 97% | 100% | 97.2 | 101% | 91.4% | 94.1% | 106% | – |
| O=C1/C(=C2/C=Nc3ccccc32)N(O)c2ccccc21 | 73.7% | 19.6% | 56.3% | 64.9 | 92.2% | 76% | 71% | 104% | 45 | 87.4% | 49.5% | 100% | 93% | 84.9% | 51 | 68% | 33.6% | 33.5% | 92.8% | – |
| O=C(COc1ccc(/C=C2\Oc3ccccc3C2=O)cc1)c1ccc(Cl)cc1 | 119% | 93.7% | 111% | 85.7 | 91.8% | 106% | 309% | 96.7% | 117 | 108% | 106% | 107% | 94.3% | – | 98.2 | 109% | 88.2% | 95.8% | 120% | – |
| COc1ccc(CNC(=O)C(O)C(Cc2ccccc2)NC(=O)c2[nH]c3ccccc3c(=O)c2C)cc1OC (stereo not drawn) | 113% | 102% | 111% | 103 | 111% | 102% | 99.7% | 107% | 105 | 106% | 101% | 100% | 100% | 101% | 102 | 103% | 103% | 104% | 109% | – |
| CC(=O)O[C@]1(C(C)=O)CCC2C3C[C@H](C)C4=CC(=O)CC[C@]4(C)C3CC[C@@]21C (stereo partly drawn) | 117% | 96% | 82.8% | 71 | 119% | 108% | 95.7% | 94.1% | 107 | 89% | 92.3% | 87.7% | 96.4% | – | 68.4 | 81.8% | 79.3% | 95.7% | 108% | – |
| O=C(CCc1nnc(CN(c2ccccc2)c2ccccc2)o1)c1nc2ccccc2[nH]1 | 104% | 76.3% | 94.3% | 75.3 | 113% | 93.6% | 95.6% | 97.5% | 103 | 102% | 97.4% | 93.4% | 92.7% | 94.9% | 76.3 | 99.4% | 69.4% | 80.3% | 112% | – |
| COc1cc(C2CC(=O)Nc3c2c(C)nn3-c2nc3ccccc3[nH]2)cc2c1OCC(=O)N2 (stereo not drawn) | 111% | 89.3% | 117% | 55.8 | -0.584% (active) | 48.8% | 19.1% | 50.6% | 69.6 | 34.8% | 95.3% | 66.9% | 49.1% | 55.2% | 69.1 | 52.3% | 65.5% | 51.2% | 65.4% | – |
| N#Cc1c(-c2cccc(Cl)c2)cc(-c2cccc(Cl)c2)[nH]c1=O | 96.5% | 27.1% | 69% | 90.5 | 82.1% | 83.4% | 83.7% | 82.7% | 90.2 | 57.9% | 44.9% | 114% | 71.6% | 74.7% | 68.7 | 64.9% | 45.2% | 72.3% | 78.5% | – |
| O=C(/C=C/c1cccc(O)c1)c1cccc(-n2cc(-c3ccc4ccccc4c3)[nH]c2=O)c1 | -17.3% (active) | -40.4% (active) | -6.88% (active) | 14.7 | 29.8% | -6.97% (active) | 6.57% (active) | -88.3% (active) | 99.6 | 16.2% | 2.35% (active) | -72.7% (active) | -43.2% (active) | -86.6% (active) | – | -2.25% (active) | 11.4% | -78.2% (active) | 42.9% | – |
| CCCc1cc2c(=O)c(C(=O)OC)c[nH]c2cc1N(CC)CC | 112% | 96.2% | 95.4% | 108 | 29.3% | 102% | 85.2% | 97.6% | 136 | 110% | 95.9% | 110% | 99.1% | 104% | 79.6 | 91.5% | 83% | 108% | 112% | – |
| COc1cc(/C=C/C(=O)c2ccc(Nc3nc(Nc4ccc(F)cc4)nc(Nc4ccc(Cl)cc4)n3)cc2)cc(OC)c1OC | 68.5% | 35.8% | 56.2% | 62.6 | -31.1% (active) | 74.8% | 369% | 67.7% | 102 | 65.6% | 55% | 3.82% (active) | 101% | 27.5% | 21.4 | 33.5% | 56.5% | 37.3% | -32.9% (active) | – |
| N#Cc1c(N)nn(C(=O)c2ccc(NC(=O)c3ccccn3)cc2)c1-c1ccc(Cl)cc1 | 3.96% (active) | 34.2% | -17.5% (active) | 61.1 | 54% | -8.49% (active) | 54.9% | -27.8% (active) | 48 | 17.1% | 32.9% | 18.1% | 23.4% | -39.2% (active) | 15.5 | 25% | 43.1% | 30.5% | 70.4% | – |
| Cc1c(C(=O)N[C@@H](Cc2ccccc2)C(=O)C(=O)NCCc2ccccc2)[nH]c2ccccc2c1=O | 101% | 91.7% | 103% | 97.7 | 112% | 98.6% | 103% | 102% | 101 | 110% | 102% | 105% | 98% | 99.6% | – | 97.8% | 92.1% | 97.8% | 105% | – |
